Cruzain inh Det – blocks cruzain activity in presence of Triton detergent | P25779 | purified cruzain, Z-FR-AMC fluorescence, 0.01% Triton | Potency, µM, for inactives: max response, negative = inhibition, usual class: inhibitors | 200,000 tested, 0.43% active | AID 1478;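 further: plate controls were neutral wells for no effect and buffer without enzyme for full effect; nearly all actives have a fitted effect of over 40% in size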
Target sequence (P25779 123-467 limits assumed): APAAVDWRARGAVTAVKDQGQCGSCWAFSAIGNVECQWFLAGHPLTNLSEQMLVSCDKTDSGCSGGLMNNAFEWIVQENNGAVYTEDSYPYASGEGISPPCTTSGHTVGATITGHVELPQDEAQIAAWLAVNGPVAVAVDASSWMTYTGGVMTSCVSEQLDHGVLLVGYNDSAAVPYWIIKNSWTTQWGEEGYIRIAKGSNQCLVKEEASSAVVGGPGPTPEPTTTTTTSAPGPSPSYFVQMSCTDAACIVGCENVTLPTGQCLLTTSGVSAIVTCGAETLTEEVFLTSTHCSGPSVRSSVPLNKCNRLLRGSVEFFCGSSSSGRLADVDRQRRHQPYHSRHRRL
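Enzyme 1.5 nM, Z-FR-AMC 2 uM, NaOAc 100 mM pH 5.5, DTT 5 mM, Triton X-100 0.01%; 15 min RT compound preincubation; kinetic ex360/em450, 60 s delta.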
Cruzain noTriton – inhibitors of Trypanosoma cruzi cruzain without detergent; purified cruzain, Z-FR-AMC fluorescence, no detergent; Potency, µM, inactives show max response, negative = inhibition, usual class: inhibitors; 200,000 tested, 2.3% active;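 further: plate controls were enzyme without inhibitor for no effect and buffer without enzyme for full effect; nearly all actives have a fitted effect of over 40% in size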
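Purified cruzain at 1.5 nM, pre-incubated 15 min with compound at room temperature in 100 mM sodium acetate pH 5.5, 5 mM DTT, 0.00005% Triton X-100. Reaction started with 2 uM Z-FR-AMC; AMC fluorescence increase over 60 s gives rate.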
* = called active by the depositor; ? = inconclusive. Only some compounds are listed: those with a hit (about 2.6% of all), similar ones and a draw of the others. The call rests on the fitted dose curve; in most records, active means well fitted curve in the direction sought with a large enough effect; inconclusive means small, poorly fitted or top-dose-only effect, or another doubt; inactive means no such curve, though single readings can be large; an effect the other way counts as inactive or inconclusive. Potency means the concentration at half of the fitted maximal effect.

SMILES | Cruzain inh Det | Cruzain noTriton
COc1cccc(Cn2c(=O)c(-c3cc(F)cc(F)c3)nc3cnc(N(C)C)nc32)c1 | 0% | -7%
CCS(=O)(=O)N1Cc2ccccc2CC1C(=O)Nc1nnc(SCc2c(Cl)cccc2Cl)s1 (stereo unspecified) | -1% | 7.9µM*
CCCCn1c(CCNC(=O)c2ccc(F)cc2)nc2ccccc21 | 7.1µM* | 9%
O=c1c2sc3ccccc3c2n(Cc2cccc(Cl)c2)c(=O)n1Cc1ccc(F)cc1 | -4% | 6.3µM*
Cc1ccccc1-c1nn2c(=O)cc(CN3CCN(C(=O)c4ccccc4Br)CC3)nc2s1 | -6% | -6%
CCOc1ccc(Cn2c(CNS(=O)(=O)c3ccc(C(C)(C)C)cc3)nc3cccnc32)cc1 | -6% | -13%
COc1cc(-c2c(C#N)c(N)nc(SCc3ccncc3)c2C#N)cc(OC)c1OC | -1% | 0%
CCOc1ccc(CNC(=O)CCn2c(=O)c3cccn3c3cccnc32)cc1 | 0% | 19%
Oc1cc(O)c2c(c1)O[C@H](c1ccc(O)c(O)c1)[C@@H](O)C2 | 2% | 16%
COc1ccc(S(=O)(=O)Nc2ccc3c(c2)CCCN3S(=O)(=O)c2ccc(C)cc2)cc1F | -2% | -25%
CSc1nn(Cc2ccccc2C)c(NC(C)=O)c1S(=O)(=O)c1ccc(C)cc1 | -4% | 22%
O=C(N/N=C/c1cccnc1)/C(=C\c1cccs1)NC(=O)c1ccccc1 | -12% | -7%
Cc1cc(=O)oc2c(CN(CC(C)C)CC(C)C)c(O)ccc12 | 25µM* | ?
COc1ccc(C(=O)Nc2ccc(NC(=O)c3cccs3)cc2)cc1Cl | 3% | 7.9µM*
COc1cc2c(cc1NC(=S)Nc1cccc(C(F)(F)F)c1)oc1ccccc12 | -8% | 16µM*
CCc1cc2c(=O)nc3n(c2s1)Cc1ccccc1/C3=C(/O)c1ccccc1Cl | -2% | 25µM*
O=C(CSc1ncc2c(n1)-c1cc(Cl)ccc1N(Cc1ccccc1)S2(=O)=O)NCc1ccccc1 | -4% | 16µM*
O=C(N/N=C/c1cccs1)c1n[nH]c2c1CCC2 | -4% | 1%
COc1ccc(-c2csc(N(Cc3ccccc3)C(=O)COc3ccc(Cl)cc3)n2)cc1 | 1% | 6.3µM*
COc1ccc2cc3cc(C(=O)NCc4ccc5c(c4)OCO5)oc3nc2c1 | -9% | -17%
CCn1c(C)c(C2=CCN(S(=O)(=O)c3ccc(C)cc3)CC2)c2ccccc21 | -4% | ?
CCCc1nnc2n1N=C(c1ccc(OC)c(OC)c1)CS2 | -5% | 9%
CCN(CC)CCn1c2ccc(F)cc2c2nc(C)sc21 | 0% | -7%
COc1ccccc1NS(=O)(=O)c1ccc(Cl)c(NC(=S)NC(=O)C2CCCC2)c1 | -13% | ?
CN(C)NC(=S)Nc1ccc(Cl)cc1 | 6% | 17%
SMILES | Cruzain inh Det | Cruzain noTriton
CCn1c2ccccc2c2cc(/C=N/n3cnnc3)ccc21 | -11% | -7%
N#C/C(=C\C1=C(N2CCOCC2)C(=C\c2ccc(Cl)cc2)/CC1)C(=O)Nc1ccccc1F | -8% | 10µM*
COc1ccc(C(=O)Nc2ccc(NC(=O)c3cccs3)cc2)cc1OC | -1% | -27%
Cc1ccc(-n2nc(CO)c(C(=O)NCCCCc3ccccc3)n2)cc1 | 1% | -3%
COc1ccc(N2CCN(C(=O)CCn3c(=O)c4cccn4c4cccnc43)CC2)cc1 | -2% | 2%
COc1ccc(S(=O)(=O)c2c(Nc3ccc(F)cc3)sc(C(=O)c3ccc(C)cc3C)c2N)cc1 | -1% | 5µM*
S=C(c1ccc(-c2cc(Cl)ccc2Cl)o1)N1CCOCC1 | -15% | -11%
Cc1ccc(S(=O)(=O)c2nnn3c2nc(NCc2ccc4c(c2)OCO4)c2sccc23)cc1 | -6% | 9%
Cc1sc(NC(=O)CN(C)C2CCCCC2)nc1-c1ccc2c(c1)CCN2S(=O)(=O)c1ccccc1 | -5% | 32µM*
Cc1ccc(OCc2nnc(NC(=O)c3ccco3)s2)cc1 | -1% | -11%
CC(C)OCCCNC(=O)c1ccc(Cn2c(=O)c3cccn3c3cccnc32)cc1 | 7% | 20%
Cc1nc(NC(=O)c2ccccc2)sc1-c1csc(N)n1 | -9% | -14%
COc1cccc(-c2csc(-c3c(N)c(C(=O)c4ccccc4)n4ccccc34)n2)c1 | -3% | 7.9µM*
COc1ccc(N2CCN(S(=O)(=O)c3cccc(C(F)(F)F)c3)CC2)cc1 | 2% | -2%
Cc1cccc(CNC(=O)c2sc3ncnc(N(C)C4CCCCC4)c3c2C)c1 | -4% | -14%
Cc1cccc(N2CCN(CCCNc3ncnc4onc(-c5ccc(Cl)cc5)c34)CC2C)c1 (stereo unspecified) | 0% | -17%
COc1cc(Cl)c(C)cc1NC(=O)Cn1cc(S(=O)(=O)N2CCN(c3ccccc3F)CC2)c2ccccc2c1=O | -3% | -26%
COc1ccc2[nH]cc(CCN=C(NC(=O)c3cccc(Cl)c3)Nc3nc(C)cc(C)n3)c2c1 | -1% | -29%
COc1cccc(Nc2nc(NCC3CCCO3)c3ccccc3n2)c1 (stereo unspecified) | 14µM* | 13µM*
COc1cc(Cl)c(C)cc1NC(c1ccccc1)c1nnc(-c2ccccc2Cl)o1 (stereo unspecified) | -1% | 16µM*
Cc1cc(C)nc(SCc2cc(=O)c(OC(=O)c3ccc(Br)o3)co2)n1 | ? | -15%
Cc1nn(-c2ccccc2)c(N2CCCC2)c1/C=N/NC(=O)c1cc(-c2ccccn2)nc2ccccc12 | -6% | 6%
CCOC(=O)c1[nH]c2ccc(F)cc2c1NC(=O)Nc1ccccc1OC | 1% | 7.9µM*
Cc1ccc(NC2CC(=O)N(c3ccc(N4CCCCC4)cc3)C2=O)cc1 (stereo unspecified) | -2% | 7.9µM*
Cc1ccc(O)c(-c2n[nH]c3c2C(c2ccc(F)cc2)N(Cc2ccco2)C3=O)c1 (stereo unspecified) | -22% | ?
SMILES | Cruzain inh Det | Cruzain noTriton
c1ccc2oc(C3=NNC(=NC4CC4)SC3)cc2c1 | -11% | 16µM*
O=C(N/N=C\c1cn(-c2ccccc2)nc1-c1ccccc1)c1ccc(Br)o1 | 2% | 25µM*
CCOCCCn1c(SCC(=O)Nc2ccc(C)cc2)nc2ccccc2c1=O | -3% | ?
O=C(COC(=O)c1ccc(-c2nnc(-c3ccccc3)o2)cc1)c1ccccc1 | -1% | 7.9µM*
Cc1ccc(-c2nnn(CC(=O)N(c3ccccc3)C(C(=O)NC3CCCC3)c3ccco3)n2)o1 (stereo unspecified) | 1% | 10µM*
CC[C@@H]1C(c2ccccc2)=NN(c2ccc(Br)cc2)[C@H]1C(=O)N1CCOC1=O | -1% | 25µM*
Cn1c(=O)c2c(-c3cccc(Br)c3)n(CCO)cc2n(C)c1=O | -4% | 5%
O=S(=O)(Nc1ccc(-c2ccc(N3CCCCC3)nn2)cc1)c1ccc(OC(F)(F)F)cc1 | -5% | 17%
COc1cc2c(cc1NC(=O)CSc1nnnn1-c1ccccc1)oc1ccccc12 | 4% | 32µM*
COc1ccc(CCNC(c2ccc(F)cc2)c2nnc(-c3ccccc3Cl)o2)cc1OC (stereo unspecified) | -6% | ?
Cc1c(C(=O)OCc2ccccc2)[nH]c2c1C(=O)CC(c1ccc(C(C)(C)C)cc1)C2 (stereo unspecified) | -2% | -9%
CCCCCn1c(CNC(=O)c2ccc(F)cc2)nc2ccccc21 | -18% | 16%
Cc1cccc(-c2nc3c(C#N)c[nH]n3c2NC2CCCCC2)c1 | -2% | 4%
CCc1nnc(SC(CC)C(=O)Nc2cccc(OC)c2)c2cc3oc(C)cc3n12 (stereo unspecified) | -2% | 12%
O=C(CSc1n[nH]c(-c2ccccc2Cl)n1)NCc1ccc(F)cc1 | 2% | 2%
CCCCOC(=O)Cn1c(=O)c2c(nc3n2CCCCN3c2ccc(C)cc2)n(C)c1=O | 25µM* | 17%
Cc1ccc(N=C2NC(=O)/C(=C/c3cccs3)S2)cc1C | -6% | ?

Assay outcomes deposited in PubChem by National Center for Advancing Translational Sciences (NCATS).
